In publication PMC7862700, “An all-to-all approach to the identification of sequence-specific readers for epigenetic DNA modifications on cytosine”:

How the values were obtained:
Assay in all cases: DAPPL (digital affinity profiling via proximity ligation, sequencing); 10 mM Tris-HCl pH 7.5, 50 mM NaCl, 1 mM DTT, 4% glycerol, room temperature, 30 min; GST-TFs on glutathione beads, 16-mer random dsDNA library, 0.1% formaldehyde crosslink after washing; high values mean tight binding
Conditions in all cases: protein: recombinant; tags: N-terminal GST; dsDNA, one strand shown
FLI1 = target: T1, FLI1 (Homo sapiens, UniProt Q01543 1-452)
T1 sequence: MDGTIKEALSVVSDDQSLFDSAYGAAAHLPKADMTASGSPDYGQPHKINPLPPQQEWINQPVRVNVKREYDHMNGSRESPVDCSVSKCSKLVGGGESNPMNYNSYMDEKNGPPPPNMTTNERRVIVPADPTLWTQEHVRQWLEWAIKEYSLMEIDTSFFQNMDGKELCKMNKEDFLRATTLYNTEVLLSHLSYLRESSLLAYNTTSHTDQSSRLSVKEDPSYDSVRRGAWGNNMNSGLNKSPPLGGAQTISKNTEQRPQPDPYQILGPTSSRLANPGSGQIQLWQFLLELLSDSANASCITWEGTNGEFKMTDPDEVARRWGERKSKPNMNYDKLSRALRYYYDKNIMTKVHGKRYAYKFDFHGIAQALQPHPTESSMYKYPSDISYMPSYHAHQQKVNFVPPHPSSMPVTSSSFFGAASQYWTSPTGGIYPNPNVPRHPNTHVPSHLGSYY
Method in brief: (§1)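 In yeast, human transcription factors were expressed with a GST fusion, then pulled down on glutathione beads and given DNA barcodes. Pooled with a tag-only sample, they were exposed to 200 nmole of a 16-mer random double-stranded DNA library (Tris/NaCl/DTT/glycerol buffer, room temperature, 30 min), washed, crosslinked with 0.1% formaldehyde, proximity-ligated using BsaI/T4 ligase for 1 h at 37 °C, PCR-amplified and read on an Illumina NextSeq500. Each hexamer's frequency of reads for a factor, divided by the matching frequency for the tag-only sample, gives the binding signal.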

ELK1 = target: T2, ELK1 (Homo sapiens, UniProt P19419 1-428)
T2 sequence: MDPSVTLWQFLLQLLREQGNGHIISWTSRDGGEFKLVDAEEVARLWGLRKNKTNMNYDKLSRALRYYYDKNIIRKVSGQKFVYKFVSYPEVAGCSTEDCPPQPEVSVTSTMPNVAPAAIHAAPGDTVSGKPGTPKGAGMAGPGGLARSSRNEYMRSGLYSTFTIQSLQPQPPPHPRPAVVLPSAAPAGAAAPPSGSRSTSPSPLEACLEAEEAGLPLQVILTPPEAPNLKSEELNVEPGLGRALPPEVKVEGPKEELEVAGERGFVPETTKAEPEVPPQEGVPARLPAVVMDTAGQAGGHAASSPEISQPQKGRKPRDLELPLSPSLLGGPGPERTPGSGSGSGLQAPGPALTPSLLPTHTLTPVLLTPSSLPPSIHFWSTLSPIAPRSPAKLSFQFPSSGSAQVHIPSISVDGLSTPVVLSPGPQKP
Method in brief: as §1

ERG = target: T3, ERG (Homo sapiens, UniProt P11308 1-479)
T3 sequence: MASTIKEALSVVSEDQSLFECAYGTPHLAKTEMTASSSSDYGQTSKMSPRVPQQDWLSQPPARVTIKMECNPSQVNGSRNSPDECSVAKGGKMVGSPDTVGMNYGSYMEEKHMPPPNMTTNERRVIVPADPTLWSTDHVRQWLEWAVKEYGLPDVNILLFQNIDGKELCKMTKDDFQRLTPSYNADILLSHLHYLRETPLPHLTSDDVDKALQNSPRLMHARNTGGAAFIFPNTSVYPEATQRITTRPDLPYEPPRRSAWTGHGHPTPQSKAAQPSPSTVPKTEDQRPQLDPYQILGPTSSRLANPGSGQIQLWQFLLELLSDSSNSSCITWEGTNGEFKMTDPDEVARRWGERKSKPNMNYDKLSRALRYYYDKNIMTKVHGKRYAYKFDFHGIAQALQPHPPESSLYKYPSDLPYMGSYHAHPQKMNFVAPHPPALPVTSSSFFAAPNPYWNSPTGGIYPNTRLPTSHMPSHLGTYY
Method in brief: as §1

ELF1 = ELF1 (Homo sapiens, UniProt P32519 1-619)
Chain of ELF1 (P32519 whole entry): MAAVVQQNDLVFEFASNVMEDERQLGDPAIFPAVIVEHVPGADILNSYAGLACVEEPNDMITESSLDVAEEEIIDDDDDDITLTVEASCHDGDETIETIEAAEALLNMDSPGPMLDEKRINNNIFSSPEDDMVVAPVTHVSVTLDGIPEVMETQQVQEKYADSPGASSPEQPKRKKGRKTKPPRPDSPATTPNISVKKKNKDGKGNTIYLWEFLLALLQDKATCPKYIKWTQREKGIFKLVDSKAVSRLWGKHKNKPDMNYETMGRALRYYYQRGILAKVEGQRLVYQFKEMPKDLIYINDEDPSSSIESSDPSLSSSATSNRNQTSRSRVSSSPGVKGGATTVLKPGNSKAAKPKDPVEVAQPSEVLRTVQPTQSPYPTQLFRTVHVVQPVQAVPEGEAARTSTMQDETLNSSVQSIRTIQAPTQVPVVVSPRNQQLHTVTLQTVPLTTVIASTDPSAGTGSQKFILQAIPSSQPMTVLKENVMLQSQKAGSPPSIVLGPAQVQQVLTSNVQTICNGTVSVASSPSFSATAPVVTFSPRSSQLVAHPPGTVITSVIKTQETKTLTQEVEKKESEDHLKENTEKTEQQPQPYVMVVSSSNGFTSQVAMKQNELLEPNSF
Method in brief: as §1

SPI1 = SPI1 (Homo sapiens, UniProt P17947 1-270)
Method in brief: as §1

SPIB = SPIB (Homo sapiens, UniProt Q01892 1-262)
Chain of SPIB (Q01892 whole entry): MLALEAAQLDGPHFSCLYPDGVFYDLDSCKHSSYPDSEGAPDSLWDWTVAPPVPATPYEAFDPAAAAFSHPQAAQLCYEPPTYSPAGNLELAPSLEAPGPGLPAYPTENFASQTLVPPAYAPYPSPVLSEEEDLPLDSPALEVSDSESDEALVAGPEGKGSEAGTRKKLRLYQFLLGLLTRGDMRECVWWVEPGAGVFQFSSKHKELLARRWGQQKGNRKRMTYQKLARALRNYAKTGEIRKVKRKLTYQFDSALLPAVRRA
Method in brief: as §1

ELK3 = target: T4, ELK3 (Homo sapiens, UniProt P41970 1-407)
T4 sequence: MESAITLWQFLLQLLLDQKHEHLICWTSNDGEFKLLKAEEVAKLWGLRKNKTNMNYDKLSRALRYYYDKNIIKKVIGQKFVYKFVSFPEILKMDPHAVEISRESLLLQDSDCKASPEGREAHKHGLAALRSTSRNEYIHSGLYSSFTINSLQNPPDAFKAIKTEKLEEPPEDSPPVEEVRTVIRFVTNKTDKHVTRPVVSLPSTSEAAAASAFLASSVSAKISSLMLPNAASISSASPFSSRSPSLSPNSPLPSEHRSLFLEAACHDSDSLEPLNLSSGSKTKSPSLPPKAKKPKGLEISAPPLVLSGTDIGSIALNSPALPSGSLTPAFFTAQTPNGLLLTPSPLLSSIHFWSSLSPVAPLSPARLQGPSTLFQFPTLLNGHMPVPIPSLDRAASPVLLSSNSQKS
Method in brief: as §1

SPIC = target: T5, SPIC (Homo sapiens, UniProt Q8N5J4 1-248)
T5 sequence: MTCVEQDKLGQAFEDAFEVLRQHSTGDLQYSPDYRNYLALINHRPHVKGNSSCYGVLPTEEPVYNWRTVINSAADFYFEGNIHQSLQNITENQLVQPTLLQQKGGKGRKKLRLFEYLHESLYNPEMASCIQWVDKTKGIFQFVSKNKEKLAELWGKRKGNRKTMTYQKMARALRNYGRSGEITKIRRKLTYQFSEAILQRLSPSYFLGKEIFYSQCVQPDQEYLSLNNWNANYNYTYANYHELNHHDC
Method in brief: as §1

ELF4 = ELF4 (Homo sapiens, UniProt Q99607 1-663)
Chain of ELF4 (Q99607 whole entry): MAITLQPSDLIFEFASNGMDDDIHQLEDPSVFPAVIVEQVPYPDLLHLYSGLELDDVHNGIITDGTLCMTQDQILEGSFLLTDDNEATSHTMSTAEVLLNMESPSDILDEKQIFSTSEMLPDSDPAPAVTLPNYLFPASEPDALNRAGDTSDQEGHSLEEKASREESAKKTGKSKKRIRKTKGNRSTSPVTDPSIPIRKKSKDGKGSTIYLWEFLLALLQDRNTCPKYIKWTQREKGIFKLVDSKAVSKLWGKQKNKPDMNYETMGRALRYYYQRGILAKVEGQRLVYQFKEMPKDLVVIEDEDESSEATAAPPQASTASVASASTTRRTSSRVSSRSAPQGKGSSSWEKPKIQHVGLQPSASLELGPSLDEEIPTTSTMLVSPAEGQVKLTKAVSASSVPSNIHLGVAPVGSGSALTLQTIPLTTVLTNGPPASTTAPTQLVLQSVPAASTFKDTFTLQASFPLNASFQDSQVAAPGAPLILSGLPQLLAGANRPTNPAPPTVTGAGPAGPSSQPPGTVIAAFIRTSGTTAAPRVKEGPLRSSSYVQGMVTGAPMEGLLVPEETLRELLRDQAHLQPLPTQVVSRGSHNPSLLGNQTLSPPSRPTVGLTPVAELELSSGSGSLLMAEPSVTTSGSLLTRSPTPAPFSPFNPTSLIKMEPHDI
Method in brief: as §1

ETV2 = target: T6, ETV2 (Homo sapiens, UniProt O00321 1-342)
T6 sequence: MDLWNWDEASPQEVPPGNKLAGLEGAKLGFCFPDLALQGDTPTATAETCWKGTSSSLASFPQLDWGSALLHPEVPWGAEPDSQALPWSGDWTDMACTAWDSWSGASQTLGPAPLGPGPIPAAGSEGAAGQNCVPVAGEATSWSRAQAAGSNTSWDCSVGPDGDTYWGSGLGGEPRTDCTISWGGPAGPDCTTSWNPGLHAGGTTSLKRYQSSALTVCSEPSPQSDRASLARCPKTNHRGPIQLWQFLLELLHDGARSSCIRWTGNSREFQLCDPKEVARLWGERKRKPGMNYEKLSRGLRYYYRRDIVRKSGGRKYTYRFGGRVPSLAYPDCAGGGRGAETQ
Method in brief: as §1

ELF3 = target: T7, ELF3 (Homo sapiens, UniProt P78545 1-371)
T7 sequence: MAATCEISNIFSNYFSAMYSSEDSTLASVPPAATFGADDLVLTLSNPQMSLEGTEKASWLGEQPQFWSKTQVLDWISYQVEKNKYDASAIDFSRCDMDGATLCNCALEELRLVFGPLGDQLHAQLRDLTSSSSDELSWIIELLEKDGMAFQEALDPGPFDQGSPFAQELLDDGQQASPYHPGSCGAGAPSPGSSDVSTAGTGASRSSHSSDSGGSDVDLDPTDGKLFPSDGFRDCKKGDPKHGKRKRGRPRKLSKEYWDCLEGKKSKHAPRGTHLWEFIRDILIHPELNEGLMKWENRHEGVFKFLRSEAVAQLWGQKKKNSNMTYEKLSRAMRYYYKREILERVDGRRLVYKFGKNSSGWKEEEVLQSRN
Method in brief: as §1

ETV1 = ETV1 (Homo sapiens, UniProt P50549 1-477)
Chain of ETV1 (P50549 whole entry): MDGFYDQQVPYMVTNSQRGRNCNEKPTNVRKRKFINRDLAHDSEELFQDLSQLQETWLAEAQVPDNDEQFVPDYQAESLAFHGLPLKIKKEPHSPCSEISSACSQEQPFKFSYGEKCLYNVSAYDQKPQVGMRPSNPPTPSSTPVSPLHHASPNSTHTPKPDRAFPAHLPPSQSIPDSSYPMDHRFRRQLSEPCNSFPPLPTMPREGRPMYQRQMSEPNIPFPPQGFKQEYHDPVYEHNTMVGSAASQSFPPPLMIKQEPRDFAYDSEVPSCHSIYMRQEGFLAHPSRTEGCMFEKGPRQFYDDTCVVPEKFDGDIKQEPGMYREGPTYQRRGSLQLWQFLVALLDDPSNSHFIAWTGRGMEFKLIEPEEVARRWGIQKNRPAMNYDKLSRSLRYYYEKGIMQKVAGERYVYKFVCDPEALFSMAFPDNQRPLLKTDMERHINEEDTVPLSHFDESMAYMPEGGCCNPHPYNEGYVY
Method in brief: as §1

ERF = target: T8, ERF (Homo sapiens, UniProt P50548 1-548)
T8 sequence: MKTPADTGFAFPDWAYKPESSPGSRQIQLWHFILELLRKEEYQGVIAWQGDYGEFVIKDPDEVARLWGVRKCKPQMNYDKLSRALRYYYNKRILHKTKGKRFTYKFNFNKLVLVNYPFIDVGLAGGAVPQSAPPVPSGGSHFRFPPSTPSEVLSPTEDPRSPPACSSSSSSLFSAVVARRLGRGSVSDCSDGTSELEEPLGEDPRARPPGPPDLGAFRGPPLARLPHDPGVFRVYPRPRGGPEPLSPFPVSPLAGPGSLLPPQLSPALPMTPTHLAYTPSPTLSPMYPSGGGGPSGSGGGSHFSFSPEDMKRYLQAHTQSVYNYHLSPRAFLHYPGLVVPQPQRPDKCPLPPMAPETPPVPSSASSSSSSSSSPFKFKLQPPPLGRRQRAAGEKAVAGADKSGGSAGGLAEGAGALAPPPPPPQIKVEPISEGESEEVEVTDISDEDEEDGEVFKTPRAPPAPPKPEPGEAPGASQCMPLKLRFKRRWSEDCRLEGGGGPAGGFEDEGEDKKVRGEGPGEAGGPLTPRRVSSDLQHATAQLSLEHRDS
Method in brief: as §1

ETV3L = target: T9, ETV3L (Homo sapiens, UniProt Q6ZN32 1-361)
T9 sequence: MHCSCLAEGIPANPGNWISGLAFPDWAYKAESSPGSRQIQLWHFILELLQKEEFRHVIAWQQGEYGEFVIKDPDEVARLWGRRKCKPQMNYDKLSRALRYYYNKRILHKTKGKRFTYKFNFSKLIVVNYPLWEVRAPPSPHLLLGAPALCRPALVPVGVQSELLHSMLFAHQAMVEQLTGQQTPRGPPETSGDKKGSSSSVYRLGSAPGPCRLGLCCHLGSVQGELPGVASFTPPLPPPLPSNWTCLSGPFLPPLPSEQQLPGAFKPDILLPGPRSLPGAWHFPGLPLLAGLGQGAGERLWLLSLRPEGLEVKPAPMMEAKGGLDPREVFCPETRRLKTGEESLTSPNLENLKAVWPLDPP
Method in brief: as §1

ETS2 = target: T10, ETS2 (Homo sapiens, UniProt P15036 1-469)
T10 sequence: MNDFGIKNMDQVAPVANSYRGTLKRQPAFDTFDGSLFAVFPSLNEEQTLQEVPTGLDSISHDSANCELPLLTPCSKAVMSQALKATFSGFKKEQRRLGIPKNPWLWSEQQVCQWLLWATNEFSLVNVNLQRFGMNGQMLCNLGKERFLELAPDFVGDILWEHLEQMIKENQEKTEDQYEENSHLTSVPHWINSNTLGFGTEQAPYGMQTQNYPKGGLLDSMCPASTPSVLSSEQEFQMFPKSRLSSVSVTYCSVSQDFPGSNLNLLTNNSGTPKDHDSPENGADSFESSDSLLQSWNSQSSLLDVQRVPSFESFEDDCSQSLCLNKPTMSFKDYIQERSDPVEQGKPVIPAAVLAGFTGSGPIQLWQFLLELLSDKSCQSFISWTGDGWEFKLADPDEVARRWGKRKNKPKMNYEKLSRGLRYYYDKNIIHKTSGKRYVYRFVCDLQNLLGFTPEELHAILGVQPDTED
Method in brief: as §1

ETV7 = target: T11, ETV7 (Homo sapiens, UniProt Q9Y603 1-341)
T11 sequence: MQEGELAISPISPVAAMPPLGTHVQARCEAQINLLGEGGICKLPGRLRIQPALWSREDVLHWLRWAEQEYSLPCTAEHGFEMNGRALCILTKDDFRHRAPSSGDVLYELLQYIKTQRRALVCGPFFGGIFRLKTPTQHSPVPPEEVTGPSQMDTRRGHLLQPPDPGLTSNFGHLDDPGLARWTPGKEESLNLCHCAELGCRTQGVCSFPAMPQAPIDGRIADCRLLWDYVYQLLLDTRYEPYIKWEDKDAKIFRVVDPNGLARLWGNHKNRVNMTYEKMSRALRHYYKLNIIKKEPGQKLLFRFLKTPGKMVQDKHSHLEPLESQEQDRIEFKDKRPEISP
Method in brief: as §1

ETV3 = target: T12, ETV3 (Homo sapiens, UniProt P41162-2 1-143)
T12 sequence: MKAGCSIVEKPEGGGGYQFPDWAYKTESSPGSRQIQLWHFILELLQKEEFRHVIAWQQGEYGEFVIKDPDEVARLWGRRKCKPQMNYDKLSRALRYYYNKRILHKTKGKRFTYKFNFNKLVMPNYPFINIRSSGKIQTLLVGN
Method in brief: as §1

ETV6 = ETV6 (Homo sapiens, UniProt P41212 1-452)
Chain of ETV6 (P41212 whole entry): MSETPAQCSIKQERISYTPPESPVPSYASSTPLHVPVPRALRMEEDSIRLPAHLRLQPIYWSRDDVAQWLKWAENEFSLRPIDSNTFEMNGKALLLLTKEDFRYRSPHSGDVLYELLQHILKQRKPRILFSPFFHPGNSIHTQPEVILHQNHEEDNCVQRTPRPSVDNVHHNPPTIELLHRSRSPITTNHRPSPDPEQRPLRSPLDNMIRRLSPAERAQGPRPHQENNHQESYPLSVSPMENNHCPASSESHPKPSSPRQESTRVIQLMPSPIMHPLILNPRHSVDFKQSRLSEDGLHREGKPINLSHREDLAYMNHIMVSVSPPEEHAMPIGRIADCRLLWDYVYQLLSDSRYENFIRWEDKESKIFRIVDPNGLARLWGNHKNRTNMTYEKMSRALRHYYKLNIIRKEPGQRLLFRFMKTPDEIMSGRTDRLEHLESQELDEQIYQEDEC
Method in brief: as §1

For TGATTG, the binding signal (FLI1) was 1.16 fold enrichment (6-mer frequency, TF over GST control), the binding signal (ELK1) was 1.16 fold enrichment (6-mer frequency, TF over GST control) and the binding signal (ERG) was 1.08 fold enrichment (6-mer frequency, TF over GST control). The binding signal (ELF1) was 1.06 fold enrichment (6-mer frequency, TF over GST control), the binding signal (SPI1) was 1.04 fold enrichment (6-mer frequency, TF over GST control) and the binding signal (SPIB) was 1.09 fold enrichment (6-mer frequency, TF over GST control). The binding signal (ELK3) was 1.11 fold enrichment (6-mer frequency, TF over GST control), the binding signal (SPIC) was 1.05 fold enrichment (6-mer frequency, TF over GST control) and the binding signal (ELF4) was 1.02 fold enrichment (6-mer frequency, TF over GST control). The binding signal (ETV2) was 1.06 fold enrichment (6-mer frequency, TF over GST control), the binding signal (ELF3) was 1.05 fold enrichment (6-mer frequency, TF over GST control) and the binding signal (ETV1) was 1.1 fold enrichment (6-mer frequency, TF over GST control). For the same sequence, the binding signal (ERF) was 1.13 fold enrichment (6-mer frequency, TF over GST control), the binding signal (ETV3L) was 1.09 fold enrichment (6-mer frequency, TF over GST control) and the binding signal (ETS2) was 1.01 fold enrichment (6-mer frequency, TF over GST control). The binding signal (ETV7) was 1.05 fold enrichment (6-mer frequency, TF over GST control), the binding signal (ETV3) was 1.05 fold enrichment (6-mer frequency, TF over GST control) and the binding signal (ETV6) was 1.04 fold enrichment (6-mer frequency, TF over GST control).
